Laboratory results taken from article PMC4336329 (PLoS ONE, 2015).
The whole screen tested about 310,000 compounds, of which about 14,000 (4.5%) showed an effect of 50% or more. The effect is printed as a negative number. The entries come from a sample that favours strong results as a whole.

molecular target: human ether-à-go-go-related gene (hERG) potassium channel (human, UniProt Q12809); assay: primary screen, population patch clamp on CHO cells stably expressing hERG; higher = less effect of the substance
Sequence (Q12809 whole entry, looked up): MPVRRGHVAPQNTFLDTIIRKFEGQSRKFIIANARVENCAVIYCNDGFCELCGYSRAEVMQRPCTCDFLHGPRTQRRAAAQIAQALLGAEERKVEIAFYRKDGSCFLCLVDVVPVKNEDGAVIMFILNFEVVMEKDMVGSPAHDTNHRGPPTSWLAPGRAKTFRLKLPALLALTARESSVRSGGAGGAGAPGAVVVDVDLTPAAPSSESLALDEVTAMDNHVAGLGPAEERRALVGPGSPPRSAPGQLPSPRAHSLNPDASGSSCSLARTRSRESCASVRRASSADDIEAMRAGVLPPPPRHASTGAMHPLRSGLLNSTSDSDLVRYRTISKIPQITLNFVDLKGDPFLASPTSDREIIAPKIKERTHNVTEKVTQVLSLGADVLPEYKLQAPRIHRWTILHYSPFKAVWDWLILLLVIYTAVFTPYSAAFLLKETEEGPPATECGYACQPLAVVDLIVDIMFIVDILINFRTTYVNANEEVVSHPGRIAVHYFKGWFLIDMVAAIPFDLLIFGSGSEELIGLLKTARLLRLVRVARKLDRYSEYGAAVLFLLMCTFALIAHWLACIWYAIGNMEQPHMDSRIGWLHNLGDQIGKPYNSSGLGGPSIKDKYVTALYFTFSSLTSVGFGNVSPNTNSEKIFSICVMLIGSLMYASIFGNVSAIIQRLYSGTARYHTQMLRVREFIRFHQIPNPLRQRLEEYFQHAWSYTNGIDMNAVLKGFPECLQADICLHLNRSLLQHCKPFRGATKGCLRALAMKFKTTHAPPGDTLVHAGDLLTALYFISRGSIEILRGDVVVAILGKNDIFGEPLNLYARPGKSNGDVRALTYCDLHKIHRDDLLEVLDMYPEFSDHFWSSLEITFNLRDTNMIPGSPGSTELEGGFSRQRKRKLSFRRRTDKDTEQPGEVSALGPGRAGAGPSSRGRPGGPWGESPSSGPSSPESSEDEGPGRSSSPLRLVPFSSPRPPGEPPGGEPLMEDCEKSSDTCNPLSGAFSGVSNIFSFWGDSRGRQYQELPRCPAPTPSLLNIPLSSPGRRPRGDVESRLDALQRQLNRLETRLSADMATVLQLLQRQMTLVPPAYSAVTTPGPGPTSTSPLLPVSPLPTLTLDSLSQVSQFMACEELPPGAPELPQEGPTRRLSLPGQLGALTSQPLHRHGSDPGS
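Note: peak tail current of the secondary pulse compared with the same well before compound.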

| Compound | hERG current change (%, negative = inhibition) at 10uM [%] |
| --- | --- |
| COc1ccc(C2=CC(=O)C[C@H](c3ccc(F)cc3)C2)cc1F | -16.5 |
| Cc1ccc(Cn2nnnc2CN2CCC(n3nnc4cc(C)ccc43)CC2)cc1 | -65.2 |
| Cc1sc(/C=C2\C(=O)ON=C2c2ccccc2)cc1Br | 14.8 |
| OCCCc1nc2n(n1)C(c1ccccc1)C=C(c1ccccc1)N2 (stereo not shown) | -17.3 |
| COc1ccc(C(=O)N/C(=C\c2cccc3ccccc23)C(=O)N2CCN(C)CC2)cc1 | -65.6 |
| COC(=O)C(C)N(c1ccc(C)cc1)S(=O)(=O)c1c(C)[nH]c(=O)[nH]c1=O (stereo not shown) | 1.72 |
| Cc1cccc2cc(CN(CCN3CCCC3)C(=O)NC3CCCCC3)c(=O)[nH]c12 | -57 |
| CC12CCC(C(=O)N(CCCCN3CCN(Cc4ccccc4)CC3)C1=O)C2(C)C.Cl (stereo not shown) | -45.2 |
| CCC(C)NC(=O)CCc1nnc2ccc(N3CCC(C)CC3)nn12 (stereo not shown) | 3.66 |
| COc1ccc(C(=O)N2CCC(C(=O)Nc3ccc(OC)c(OC)c3)CC2)cc1 | 1.37 |
| COc1cc(OC)c(OC)cc1CN1CCCC(C(=O)c2sccc2C)C1 (stereo not shown) | -63.4 |
| CC(NC(=O)[C@H](C)NC(=O)c1ccco1)c1ccc(S(N)(=O)=O)cc1 (stereo partly shown) | 18.9 |
| Cc1ccc(-c2csc(N(CCCN(C)C)C(=O)c3ccco3)n2)cc1.Cl | -74.8 |
| CC1CN(CC(=O)NCc2ccc(F)cc2)CC(C)O1 (stereo not shown) | 7.79 |
| O=C(OCC(=O)N(CCc1ccccc1)Cc1ccccc1)c1ccccc1[N+](=O)[O-] | 1.95 |
| Cc1ncc(CN2CCCC(C(=O)Nc3ccc(-c4ccco4)cc3)C2)cn1 (stereo not shown) | -11.5 |
| Cc1cc(N2CCN(CC(O)C(F)(F)F)CC2)c2ccccc2n1 (stereo not shown) | -40.7 |
| COc1ccc(NS(=O)(=O)c2cccc(C(=O)N3CCCC3)c2)cc1 | 2.23 |
| CC1(C)CC(=O)C=C(c2ccc(I)cc2)C1 | -2.72 |
| Oc1ccccc1-[n+]1c(-c2ccccc2)cc(-c2ccccc2)cc1-c1ccccc1.[O-][Cl+3]([O-])([O-])[O-] | -71.2 |
| Cc1ccc(OCC(=O)Nc2ccc(CN3CCOCC3)cc2)cc1C | -39.3 |
| O=C(NC(Cc1ccccc1)C(=O)O)/C(=C\c1cccc([N+](=O)[O-])c1)NC(=O)c1ccco1 (stereo not shown) | 28.4 |

| Compound | hERG current change (%, negative = inhibition) at 10uM [%] |
| --- | --- |
| O=C1/C(=C/c2cccs2)SC(=S)N1N1CCOCC1 | 5.26 |
| O=C(O)c1cccc(N2C(=O)c3ccc(Oc4ccc(Cl)cc4)cc3C2=O)c1 | 12.8 |
| NC(=O)c1cc([N+](=O)[O-])cc2c1C=Cc1ccccc1O2 | 2.92 |
| COc1cc(/C=C(\C#N)c2nc3ccccc3[nH]2)cc(Br)c1OCc1ccccc1 | 0.571 |
| CSCC[C@H](NC(=O)C1=NN(c2c(F)c(F)cc(F)c2F)C(=O)CC1)c1nc2ccccc2[nH]1 | -13.3 |
| COc1ccccc1-n1cnc2c(c1=O)c1nc3ccccc3nc1n2-c1ccc(C)cc1 | -19.7 |
| C(=N\Nc1nc(-c2ccccc2)cs1)/c1ccncc1 | -50.5 |
| O=C1C2CCCN2C(=O)N1CCCCN1CCN(c2ccccc2)CC1 (stereo not shown) | -21.6 |
| Cc1cccc(C(=O)N2CCCN(C(=O)c3cccc(C)c3)CC2)c1 | -0.26 |
| CC(=O)N1CCN(C(=O)c2oc3ccccc3c2C)CC1 | 8.84 |
| CCCCCCCNC(=O)c1cc(-c2ccncc2)nc2ccccc12 | 7.84 |
| COc1cccc(C(=O)CSc2nc3ccccc3n2CC(=O)N(C(C)C)C(C)C)c1 | -5.36 |
| CC(=O)N1N=C(c2ccccc2)CC1c1cn(Cc2ccccc2)c2ccccc12 (stereo not shown) | -13.6 |
| COc1ccccc1C(=O)Nn1c(-c2cccs2)nc2ccccc2c1=O | -2.66 |
| CCOc1ccccc1N1CC(C(=O)Nc2cc(Cl)ccc2-n2cncn2)CC1=O (stereo not shown) | -10.3 |
| Cc1ccc(S(=O)(=O)NCC(c2cccnc2)N2CCc3ccccc32)cc1 (stereo not shown) | -2.1 |
| CN1CCNC(=O)C1CC(=O)NCCc1ccccc1F (stereo not shown) | 13.4 |
| COc1ccc(N2CCN(CC(=O)Nc3ccc(C)c(C)c3)CC2)cc1 | -17.3 |
| O=C(C1CCCN1C(=O)c1cccs1)N1CCN(Cc2ccc3c(c2)OCO3)CC1 (stereo not shown) | -6.29 |
| O=C(Nc1ccc(S(=O)(=O)N2C[C@@H]3C[C@@H](C2)c2cccc(=O)n2C3)cc1)c1ccc(F)cc1 | -2.39 |
| COc1cc(CN2CCC(CO)(Cc3cccc(C(F)(F)F)c3)CC2)ccc1F | -68.7 |
| CCCc1nn2c(=O)cc(CSCC(=O)Nc3ccccc3OC)nc2s1 | 14.8 |

| Compound | hERG current change (%, negative = inhibition) at 10uM [%] |
| --- | --- |
| C=CCN1C(=O)c2ccc(C(=O)N3CCN(S(=O)(=O)c4cccc(F)c4)CC3)cc2C1=O | -62.7 |
| CN(C)S(=O)(=O)c1ccc(C(=O)Nc2ccccc2OC(F)(F)C(F)F)cc1 | -16.6 |
| COc1ccc(C(C)=O)cc1CSc1nc2cc(Cl)ccc2o1 | 9.66 |
| O=C(/C=C/c1ccccc1)Nc1cc(NC(=O)/C=C/c2ccccc2)cc(C(=O)O)c1 | 21.4 |
| CSc1nc(N)n2nc(-c3ccc(Cl)cc3)cc2n1 | 5.44 |
| O=C(CSc1n[nH]c(=O)[nH]c1=O)N/N=C/c1ccccc1 | 8.14 |
| Cc1ccc(NC(=O)N2CCN(Cc3ccc4c(c3)OCO4)CC2)cc1 | -33.8 |
| COc1cccc(NC(=O)CN2CCN(c3ccccc3F)CC2)c1 | -9.18 |
| Cc1ccc(-c2nnn(CC(=O)N(Cc3cccs3)C(C(=O)NC(C)(C)C)c3ccco3)n2)o1 (stereo not shown) | 14.4 |
| COc1ccc2[nH]c(=O)c(CN(CCCN(C)C)C(=O)Nc3ccccc3)cc2c1 | -29.2 |
| CCOC(=O)Cc1csc(NC(=O)Cc2cccs2)n1 | 6.28 |
| O=C(CSc1ccccc1)N[C@@H](Cc1ccccc1)C(=O)O | 13.7 |
| O=C(Nc1ccc(N2CCCC2)cc1)c1cc2ccccc2o1 | 20.4 |
| CC(C)Cc1nc(S(=O)(=O)c2ccc(Cl)cc2)c(N2CCOCC2)o1 | -6.14 |
| CN1CCN(c2ccccc2NC(=O)c2cccc(OCc3ccccc3)c2)CC1 | -78.9 |
| CC1CN(S(=O)(=O)c2ccc(C(=O)Nc3sccc3C(N)=O)cc2)CC(C)O1 (stereo not shown) | -10.8 |
| Cc1nn(C)c(C)c1S(=O)(=O)N(CC(=O)NCc1cccs1)c1ccc(C(C)C)cc1 | 9.79 |
| Cc1nn(C)c(C)c1S(=O)(=O)N(CC(=O)NCCCN1CC(C)CC(C)C1)c1ccc(C(C)C)cc1 (stereo not shown) | -66.4 |
| CC(C)CC(=O)N1CCN(C(=O)c2cccc(F)c2)CC1 | 0.0457 |
| COc1ccc(C(CNC(=O)c2cccc(S(=O)(=O)N(C)c3ccccc3)c2)N2CCCC2)cc1 (stereo not shown) | -60.2 |
| O=C(/C=C/c1ccco1)NCCCN1CCN(CCCNC(=O)/C=C/c2ccco2)CC1 | -43.5 |
| O=C(NCc1ccco1)/C(=C/c1cccc([N+](=O)[O-])c1)NC(=O)c1ccco1 | -56.8 |

| Compound | hERG current change (%, negative = inhibition) at 10uM [%] |
| --- | --- |
| COc1ccc(CN2C(=NC(=O)CCc3ccccc3)SC3CS(=O)(=O)CC32)cc1 (stereo not shown) | 3.85 |
| O=C(COc1ccccc1)Nc1nccs1 | -13.5 |
| COc1cccc(-c2ccc(NC(=O)C3CCCN(Cc4cnc(N(C)C)s4)C3)cc2)c1 (stereo not shown) | 8.97 |
| CC(C)c1cc(CNC(=O)c2ccc(OC3CCN(Cc4ccccn4)CC3)cc2)on1 | -16.1 |
| CCOc1cccc(CNCCNC(=O)c2nonc2N)c1.Cl | -7.85 |
| O=C(CCn1c(=O)c2ccccc2n(Cc2ccccc2)c1=O)NC1CCN(Cc2ccccc2)CC1 | -42.5 |
| COC(=O)c1ccccc1NC(=O)CN1CCN(Cc2ccccc2)CC1 | -74.5 |
| COc1ccc(S(=O)(=O)NCCSCc2cccc(C)c2)cc1Br | -0.641 |
| O=C(COc1ccc2c3c(c(=O)oc2c1)CCC3)N1CCN(c2ccccc2)CC1 | -12.6 |
| COc1ccc(S(=O)(=O)N2CCCCCC2)cc1C(=O)OCC(=O)NC(C)(C)C | -17.5 |
| CC[C@H]1C2C[C@H]3[C@@H]4N(C)c5ccccc5C45C[C@H](C2[C@H]5O)N3[C@@H]1O (stereo partly shown) | -43.8 |
| CC(O)c1nc2ccccc2n1Cc1ccccc1 (stereo not shown) | 3.15 |
| CCN(CC)C(=O)c1ccc(C)c(Br)c1 | -0.776 |
| NC(=O)c1ccsc1NC(=O)CS(=O)(=O)c1ccc(Cl)cc1 | -75.7 |
| CN(C)CC1CCCCC1OC(=O)c1ccc(Br)cc1.Cl (stereo not shown) | -7.82 |
| O=C(Nc1cccc(S(=O)(=O)N2CCOCC2)c1)c1ccc2c(=O)n3c(nc2c1)CCCCC3 | -73.3 |
| Cc1ccc(C)c(S(=O)(=O)N2CCN(C(=O)c3ccc(-n4cncn4)c([N+](=O)[O-])c3)CC2)c1 | -72.1 |
| Cc1ccccc1-c1cc(C(=O)NCc2cccs2)n(CC2CC(c3cccnc3)=NO2)n1 (stereo not shown) | -26.2 |
| CCC(C)(C)NC(=O)C(c1ccc(F)cc1)N(Cc1cccc(OC)c1)C(=O)c1cnccn1 (stereo not shown) | 9.72 |
